# TPT1 inh: C. albicans TPT1 enzyme inhibition; recombinant caTPT1, FP RNA substrate dephosphorylation; inhibition, % at 5 µM; 300,000 compounds, 0.81% hits; AID 1962;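 active means inhibition above the mean of all tested compounds plus 3 SD, set per screening campaign, cut at about 24% in these data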
# Myeloid diff 2: promotes myeloid progenitor differentiation; ER-HoxA9 myeloid progenitors, lysozyme-GFP differentiation, flow cytometry; calls only at 10 µM; 360,000 compounds, 1% hits; AID 624256;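 active means normalized GFP-positive differentiation at or above the plate's own cutoff, the solvent-only control mean plus 3 SD; inconclusive means no clear call, values can overlap the other calls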;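 further: cells exposed to compound for four days before flow analysis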
# HNF4A DNA FP: change in binding of human HNF4 alpha to DNA. P41235. HNF4a-FITC DNA binding, fluorescence polarization, 1 h. activity change, % at 10 µM. 360,000 compounds, 0.3% hits. AID 1224865; in the data active means activity change above about 30%, passing the limit was not always enough
# Rpn11 inh: blocks the human proteasome subunit Rpn11 | O00487 | human 26S proteasome, Ub4-pepOG fluorescence polarization; 20S core pre-blocked with epoxomicin | inhibition, % at 20 µM | 360,000 compounds, 0.59% hits | AID 588493;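 active means inhibition at 20 µM, scaled to each plate's controls, above about 33%, limit read from the data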
# Target sequence (O00487 whole entry, looked up): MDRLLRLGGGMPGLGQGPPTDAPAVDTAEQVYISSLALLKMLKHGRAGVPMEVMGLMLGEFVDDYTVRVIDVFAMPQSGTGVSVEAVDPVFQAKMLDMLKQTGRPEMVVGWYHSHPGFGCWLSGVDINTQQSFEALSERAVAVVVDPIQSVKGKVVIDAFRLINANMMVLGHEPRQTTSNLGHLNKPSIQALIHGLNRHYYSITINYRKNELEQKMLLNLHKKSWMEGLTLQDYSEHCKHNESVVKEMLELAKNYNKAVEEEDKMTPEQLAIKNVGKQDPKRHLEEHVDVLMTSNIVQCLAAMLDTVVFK
# Myeloid diff CP1: compounds promoting myeloid differentiation | shares compounds with Myeloid diff 2 | ER-HoxA9 myeloid progenitors, GFP/Mac1 double-positive flow | calls only | 2,300 compounds, 2% hits;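 active means share of green or green-and-red cells above 9 and 9% in run 1 or 4 and 3% in run 2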
# GFP autofluor: compound fluorescence in myeloid differentiation counter-screen; 2,300 compounds, 7.4% hits; fluorescence response, % (concentration not given with the values); ER-HoxA9 myeloid progenitors, no estrogen, GFP autofluorescence flow cytometry; vehicle wells 0%, positive control 100%; shares compounds with Myeloid diff 2;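 active means over 5% cells positive for green fluorescent reporter, or over 2% positive for both it and APC stain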
# Numbers stand for hits; n = inactive; u = inconclusive; x = no result given; + = active, no number. A selection: hits, their analogues and other compounds. The true share with any hit is near 2.1%.
SMILES,TPT1 inh,Myeloid diff 2,HNF4A DNA FP,Rpn11 inh,Myeloid diff CP1,GFP autofluor
CCOC(=O)c1c(C)[nH]c(C(=O)COC(=O)/C=C/c2ccc(O)c(OC)c2)c1C,n,n,n,n,n,n
N#Cc1c(N)nc(SC2CCCCC2=O)c(C#N)c1-c1ccco1 (stereo not given),n,n,n,n,n,n
Cc1ccc(C(=O)CSc2nnc(-c3cccnc3)n2N)cc1,n,n,n,n,n,n
O=C(Nc1cccc(S(=O)(=O)N2CCCCCC2)c1)c1cncc(Br)c1,x,n,n,n,n,n
Cc1nn2c(N3CCN(CCO)CC3)c3c(nc2c1-c1ccccc1)CCCC3,n,n,n,n,x,x
CCn1c(CNC(=O)COc2ccc(C(C)C)cc2)nnc1SCC(=O)Nc1cc(F)ccc1C,n,n,n,n,x,x
CCCCCCCCO,x,n,n,n,x,x
Cc1cc(N2CCN(c3nc4ccccc4s3)CC2)n2ncnc2n1,n,n,n,n,n,n
Cc1ccc(S(=O)(=O)Nc2cccc(-c3cn4ccsc4n3)c2)cc1,n,n,n,n,n,n
COc1ccc(CCNC(=O)CSC2=NS(=O)(=O)c3cc(F)ccc3N2)cc1OC,x,n,n,n,x,x
O=C(Nc1cccc2ncccc12)c1ccc([N+](=O)[O-])o1,n,+,n,n,n,n
O=C(NNC1=Nc2cccc3cccc1c23)c1ccc(Br)cc1,n,+,n,n,n,12
Cc1cccc(/C=N/NC(=O)c2ccc(NC(=O)c3ccc(Cl)cc3)cc2)n1,n,+,n,n,n,n
COc1cc(C)c(CN2CCCCC2CO)cc1C (stereo not given),n,+,n,n,n,n
CC1=C(C(=O)N(C)C)C(c2ccc(C)s2)NC(=S)N1 (stereo not given),n,n,n,n,x,x
Cc1ccc(-c2cc(C(=O)NN=C3CCCC3)c3ccccc3n2)cc1,n,n,n,n,n,n
O=C(CN1CCN(Cc2ccccc2)CC1)NNC(=O)c1ccccc1,x,n,n,n,n,n
COc1ccc(NC(=S)NCC(c2ccco2)N2CCCC2)cc1 (stereo not given),n,n,n,n,x,x
COc1ccc(Cl)cc1C(=O)OCC(=O)c1ccc[nH]1,x,n,n,n,x,x
O=C(N[C@@H](Cc1ccccc1)C(=O)Nc1ccc(F)cc1)C1CCNCC1,n,n,n,n,x,x
Cc1cccc(Cl)c1OCCCCn1ccnc1,n,+,n,n,n,n
Cc1ccc(C)c2sc(N3CCN(C(=O)c4ccc([N+](=O)[O-])o4)CC3)nc12,n,n,n,n,n,n
O=C(c1ccc(Cn2c(=S)[nH]c3cc4c(cc3c2=O)OCO4)cc1)N1CCN(c2ncccn2)CC1,n,x,x,x,x,x
CC(C)(C)NC[C@@H](O)COc1cccc2c1CCCC2=O,n,n,n,n,x,x
CC(C)NC(=O)C1(C)CCN1C(=O)c1ccc(F)c(Cl)c1 (stereo not given),x,n,n,n,x,x
SMILES,TPT1 inh,Myeloid diff 2,HNF4A DNA FP,Rpn11 inh,Myeloid diff CP1,GFP autofluor
COc1ccc(OCC(=O)OCCN2C(=O)c3ccccc3C2=O)cc1,n,+,n,n,n,n
CC1CCN(c2ccc3c(c2)S(=O)(=O)c2cccc(C(=O)NCc4cccc(F)c4)c2C3=O)CC1,x,n,n,x,x,x
COc1cc(NCC(=O)Nc2cccc(S(=O)(=O)N3CCCCC3)c2)cc(OC)c1OC,x,+,n,n,n,n
CC(C)CCOc1ccc(CO[C@@H]2[C@H]3OC(C)(C)O[C@H]3O[C@@H]2C(O)CO)cc1 (stereo not given in full),n,n,n,n,x,x
Nc1nc(SCc2ccccc2)c2ncn(C3CCCO3)c2n1 (stereo not given),x,n,n,n,n,n
CCOC(=O)c1c(C)[nH]c(C)c1C(=O)COC(=O)/C=C/c1ccccc1[N+](=O)[O-],x,+,n,n,n,n
CCCc1ccc(C(O)c2ncc(-c3ccccc3)[nH]2)cc1 (stereo not given),x,n,n,n,x,x
COc1ccc(OC)c(-c2csc(NC(=O)Cc3cccs3)n2)c1,n,+,n,n,n,n
COc1cc(C2C3=C(CC(C)(C)CC3=O)Nc3ccccc3N2C(C)=O)cc(OC)c1OC (stereo not given),n,n,n,n,n,n
CCOC(=O)c1ccc(NC(=O)C(CC)(CC)C(=O)OCC)cc1,n,n,n,n,n,n
CCOC(=O)c1c(C)[nH]c(C)c1S(=O)(=O)NCCc1ccc(SC)cc1,n,n,n,n,x,x
COc1cc(C(=O)N/N=C/c2sc(=O)n(-c3ccccc3)c2Cl)cc(OC)c1OC,n,n,n,n,x,x
CCOC(=O)N1CCC(N2CCN(S(=O)(=O)c3ccc(C)cc3)CC2)CC1,n,n,n,n,x,x
O=C1C=C(c2ccc(-c3ccccc3)cc2)C[C@@H](c2ccc(Cl)cc2)C1,x,n,n,n,n,n
CC(CCc1ccco1)NC(=O)Cn1nc(Cc2ccncc2)c2ccccc2c1=O (stereo not given),n,n,n,n,n,n
O=C1/C(=C\c2ccco2)SC(=S)N1Cc1ccccc1,n,n,n,n,n,n
COCCNC(=O)CN1C(=O)NC2(CCCc3ccccc32)C1=O (stereo not given),n,x,n,n,x,x
CC(C)CNc1ncnc2c1ncn2[C@H]1CN(CCN2CCOCC2)C[C@@H](CO)O1,x,n,n,n,x,x
COC(=O)c1cccc(C#CC(NP(=O)(c2ccccc2)c2ccccc2)c2ccccc2)c1 (stereo not given),n,n,n,n,n,n
CCN1C(=O)[C@H]2[C@H]3CN=C(SCc4ccccc4)N3[C@@](Cc3ccccc3)(C(=O)OC)[C@H]2C1=O,x,n,n,n,n,n
CCS(=O)(=O)c1nc(S(=O)(=O)c2ccc(Cl)cc2)c(N2CCC3(CC2)OCCO3)s1,n,n,n,n,+,n
N#C/C(=C\c1cccnc1)C(=O)NC1CCCCC1,n,+,n,n,n,n
COc1ccc(CCNC(=O)C2CCCN(c3ncnc4c3nc3n4CCCCC3)C2)c(OC)c1 (stereo not given),n,u,n,n,x,x
Cc1cc(C)cc(N(CC(=O)N2CCc3ccccc32)S(=O)(=O)c2c(C)noc2C)c1,n,n,n,n,x,x
COc1ccccc1-n1c(CNc2ccc(F)cc2)nnc1SCC(=O)Nc1cc(C)on1,n,n,n,n,n,n
SMILES,TPT1 inh,Myeloid diff 2,HNF4A DNA FP,Rpn11 inh,Myeloid diff CP1,GFP autofluor
COc1ccc(C(=O)COC(=O)c2cnc(C)cn2)cc1OC,x,n,n,n,n,n
Cc1ccc(OC2CCN(C(=O)[C@H]3O[C@@H](n4ccc(=O)[nH]c4=O)[C@H](O)[C@@H]3O)CC2)cc1,x,n,n,n,x,x
O=C(Cn1cnc2ccccc2c1=O)NCCC(=O)Nc1ccc2c(c1)OCO2,n,n,n,n,x,x
O=C(/C=C/c1cccc([N+](=O)[O-])c1)N1CCN(c2ccccc2F)CC1,n,n,n,n,x,x
Cc1cnc(NC(=O)CSc2nnc(Cc3ccccc3)o2)s1,n,n,n,n,x,x
O=C(Nc1ccc(SC(F)F)cc1)c1ccc(F)cc1,n,n,n,n,x,x
